# Shown are actives, neighbours in structure and some others; about 10% of the full set was active somewhere.
# SW480 rerep – A quantitative high throughput screen for small molecules that induce DNA re-replication in SW480 colon adenocarcinoma cells | AID 624297, 2012 | SW480 DNA re-replication, Hoechst DNA content imaging, 48 h | 340,000 tested, 1.8% active | Potency, µM (titrated, usually from 46.1 µM), usual class: activators; further: nearly all actives have a fitted effect of over 55% in size
#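 Readout is total intensity of Hoechst-stained nuclei, excited at 405 nm and collected at 500-530 nm. Compound treatment lasted 48 hr at 37 C in 5% CO2 before staining.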
# RORgamma inh – qHTS for inhibitors of ROR gamma transcriptional activity | Drosophila S2 Gal4-RORgamma UAS-luciferase reporter, 20 h | 310,000 tested, 5.4% active | Potency, µM (doses to about 53.6 µM), hits mostly inhibitors | Nuclear receptor ROR-gamma (Mus musculus), P51450; further: nearly all actives have a fitted effect of over 60% in size
# Target sequence (P51450 whole entry, looked up, the tested form may be a part): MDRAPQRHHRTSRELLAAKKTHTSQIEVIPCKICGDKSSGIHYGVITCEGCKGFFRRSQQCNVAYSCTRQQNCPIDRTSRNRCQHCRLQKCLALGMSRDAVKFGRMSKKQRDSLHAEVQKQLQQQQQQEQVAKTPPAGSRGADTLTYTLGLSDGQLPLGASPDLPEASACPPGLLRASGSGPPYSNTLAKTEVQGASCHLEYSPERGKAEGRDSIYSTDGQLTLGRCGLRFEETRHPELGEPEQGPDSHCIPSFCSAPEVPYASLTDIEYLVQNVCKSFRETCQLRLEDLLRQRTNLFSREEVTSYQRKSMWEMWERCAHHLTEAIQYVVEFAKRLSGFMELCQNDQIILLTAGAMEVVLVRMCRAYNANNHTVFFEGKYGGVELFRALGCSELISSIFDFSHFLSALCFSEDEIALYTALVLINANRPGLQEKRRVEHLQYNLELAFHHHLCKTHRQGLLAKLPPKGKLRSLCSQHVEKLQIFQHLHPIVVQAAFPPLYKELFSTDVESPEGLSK
#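 Luciferase reporter read in Schneider cells carrying Gal4-RORγ (mouse) and UAS-Photinus luciferase; cells given compound 1 h before 700 uM copper sulfate induction, then incubated 20 h at ambient temperature.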
# VP16 counter – VP16 counterscreen qHTS for inhibitors of ROR gamma transcriptional activity; 310,000 tested, 3.5% active; Potency, µM (titrated, usually from 53.6 µM), hits mostly inhibitors; Drosophila S2 Gal4-VP16 UAS-luciferase, luminescence, 20 h; AID 2546, 2010;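 further: Gal4-VP16 expression switched on by copper sulfate through the metallothionein promoter; nearly all actives have a fitted effect of over 50% in size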
# MCF10A rerep – A quantitative high throughput screen for small molecules that induce DNA re-replication in MCF 10a normal breast cells; 350,000 tested, 2.9% active; MCF 10A DNA re-replication, Hoechst nuclear intensity, 48 h; AID 624296, 2012; Potency, µM (highest dose often 46.1 µM), most hits filed as activators; further: nearly all actives have a fitted effect of over 50% in size
# KB-V1 cytotox – qHTS assay for MDR1-selective chemotherapeutics: Primary screen using the drug-selected MDR subline cells KB-V1; KB-V1 MDR cells viability, CellTiter-Glo, 72 h; Potency, µM (series often up to 46.1 µM), usual class: cytotoxic; 400,000 tested, 3.4% active; AID 1347076, 2019; further: nearly all actives have a fitted effect of over 60% in size
#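 KB-V1 cells (P-gp-expressing MDR subline of KB-3-1) in phenol-red-free DMEM with 10% FBS were exposed to library compounds over a concentration series for 72 h at 37 degrees C. Viability read by CellTiter-Glo luminescence; concentration-effect curves fitted after normalization.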
# KB-3-1 tox – qHTS assay for MDR1-selective chemotherapeutics: Primary screen using the parental adenocarcinoma cell KB-3-1; KB-3-1 viability, CellTiter-Glo ATP luminescence, 72 h; Potency, µM (top dose mostly 46.1 µM), usual class: cytotoxic; 400,000 tested, 1.4% active; further: nearly all actives have a fitted effect of over 60% in size
#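 Cells are dispensed, compounds pinned in, plates held at 37 °C for 72 h, then CellTiter-Glo is added and luminescence read after 10 minutes. Cell line: parental KB-3-1 in phenol-red-free DMEM, 10% FBS.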
# Numbers stand for hits; – = inactive; ? = inconclusive; · = no result shown; ! = not active in a repeat; [ ] = dose if it differs, or a comment. The call rests on the fitted dose curve; in most records, active means well fitted curve in the direction sought with a large enough effect; inconclusive means small, poorly fitted or top-dose-only effect, or another doubt; inactive means no such curve, though single readings can be large; an effect the other way counts as inactive or inconclusive.
SMILES,SW480 rerep,RORgamma inh,VP16 counter,MCF10A rerep,KB-V1 cytotox,KB-3-1 tox
Cc1ccc(OCC(=O)c2cc(C)n(-c3cc(C)on3)c2C)c([N+](=O)[O-])n1,?,·,·,?,–,–
Fc1ccc(/C=C2\CCCC3=C2Nc2ncnn2C3c2ccc(F)cc2)cc1 (stereo not drawn),23µM,–,–,5.8µM,?,21µM
CC(C)(C)NCC(O)CON=C1c2ccccc2-c2ccccc21 (stereo not drawn),?,–,–,?,?,?
COc1ccc(CCn2c(=N)c(C(=O)NCC3CCCO3)cc3c(=O)n4ccccc4nc32)cc1 (stereo not drawn),–,–,–,–,?,–
COc1ccc2c(c1)/C(=N/N1C(=O)c3ccccc3C1=O)C(=O)N2,·,–,–[10 µM],·,·,·
CC(C)N1CCCC(C)(C(=O)Nc2ccccc2)C1 (stereo not drawn),·,·,·,·,–,–
O=c1cc(-c2ccccc2)oc2cc(O)c(O)c(O)c12,?,28.2µM,?,–,–,?
COc1ccc(C2CC(c3ccccc3)n3nc(NC(=O)c4cccs4)nc3N2)cc1 (stereo not drawn),–,3.5µM,5µM,–,?,?
COc1ccc(/C=N/NC(=S)Nc2ccccc2)cc1COc1ccc(F)cc1F,–,0.63µM,1µM,?,–,–
COc1cccc(-c2nnc(NC(=O)C3CCCCC3)o2)c1,–,3.5µM,11µM,–,–,–
Cc1ccc(CSc2nnc(SCC(=O)N/N=C/c3c[nH]c4ccccc34)s2)cc1,?,–,?,13µM,–,?
CCOC(=O)c1cc(-c2ccc(C)cc2)n(CCC(=O)Nc2nc3c(C)cccc3s2)c1C,·,·,·,·,–,–
N#Cc1cccc(CS(=O)(=O)c2nc3ccccc3s2)c1,·,–,–,·,·,·
CCN(CC)CCOC(=O)c1ccc(NC(=O)CCn2c(=O)oc3ccccc32)cc1,·,·,·,·,–,–
CCCCNC(=O)c1cnn2c(C)c(Cc3c(C)cc(C)cc3C)c(C)nc12,·,·,·,·,?,–
Cc1ccc(C2CC(=O)c3cnc(N4CCN(c5ccccc5)CC4)nc3C2)cc1 (stereo not drawn),–,–[10 µM],–,–,5.17µM,?
CC1=C(Nc2ccc(C(=O)O)cc2)C(=O)c2ccccc2C1=O,–,–,?,?,–,?
CC1CCCN(c2ncnc3c2nnn3C)C1 (stereo not drawn),·,·,·,·,–,–
CC(=O)c1ccc(NC(=O)c2ccc(-c3nc(COc4ccc(C)cc4)c(C)o3)cc2)cc1,·,·,·,·,–,–
Cc1ccc(NC(=O)c2cn(-c3ccccc3)nc2-c2ccccc2)cc1,·,·,·,·,?,–
CC(C)(C)OC(=O)NCCCC[C@H](NC(=O)c1nc[nH]c1C(=O)NCc1ccccc1)C(=O)OC(C)(C)C,–[9.22 µM],14.1µM,?,?,–,?
COc1ccc(-c2c(-c3cc(OC)cc(OC)c3)n(C)c3ccc(-c4ccc(OC)cc4F)cc23)cc1,–,·,·,–,–,–
COc1cccc(OC)c1C(=O)Nc1ccc(S(=O)(=O)Nc2nccc(C)n2)cc1,·,·,·,·,–,–
Cc1cnc2c(c1SCC(=O)Nc1ccc(F)cc1F)c(=O)n(C)c(=O)n2C,·,·,·,·,–,–
CN(Cc1ccccc1F)C(=O)COc1ccc(C(=O)c2ccccc2)cc1,–,–,–,–,–,–
SMILES,SW480 rerep,RORgamma inh,VP16 counter,MCF10A rerep,KB-V1 cytotox,KB-3-1 tox
COc1cccc(N/C=C/C(=O)c2ccc(C)cc2)c1,–,?,?,–,–,–
Cc1ccc(CNC(=O)CCn2nc(-c3ccc(Cl)cc3)ccc2=O)cc1,–,–,–,–,23µM,–
COc1ccc(C(=O)CSc2nc(=O)n(Cc3cccnc3)c3c2CCC3)cc1,–,·,·,–,14.6µM,–
COc1cc(OC)c(NC(=O)C2=C(C)C(=O)OC23CCN(C(C)=O)CC3)cc1Cl,·,·,·,·,–,–
CCN1C(=O)[C@H]2[C@@H](c3ccc(-c4ccc(Cl)c(Cl)c4)c(OC)c3)N3CCCC[C@@]3(C(=O)OC)[C@H]2C1=O,–,·,·,–,?,21µM
CCCCN1C(=O)C(=O)N(CC(=O)c2ccc3c(c2)CCCC3)C1=O,–,·,·,–,?,–
Cc1noc(C)c1COc1cccc(C(=O)OC(C)C(=O)Nc2ccc3c(c2)OCO3)c1 (stereo not drawn),?,–,–,14.6µM,?,–
O=C(CNC(=O)c1ccc(Br)o1)NCc1ccc(Cl)cc1,?,–,–,26µM,–,–
CC(=O)Nc1nnc(C2=COCCO2)o1,–,–,–,–,–,–
CCc1c(C)c(C#N)c2nc3ccccc3n2c1NCCOC,?,–,–,?,?,?
COc1ccc2c(c1)c(=O)c(C(=O)c1ccccc1)cn2Cc1ccc(C)cc1,?,–,–,?,18µM,?
Cc1cnc(C(=O)Nc2cccc3ncccc23)cn1,–,–,–,–,–,–
FC(F)(F)c1nc2ccccc2n2c(-c3ccc(Cl)cc3)nnc12,–,–,–,13µM,5.8µM,4.61µM
Cc1nc2c(sc(=S)n2Cc2ccco2)c(=O)n1CC(=O)Nc1cc(F)ccc1F,–,–,–,23.1µM,–,–
CC(C)Cn1c(N)c(C(=O)NCC2CCCO2)c2nc3ccccc3nc21 (stereo not drawn),?,–,–,2.1µM,?,–
COc1cccc(NC(=O)Cn2c(=O)n(Cc3nc(-c4ccccc4)no3)c(=O)c3ccccc32)c1,·,·,·,·,–,–
CS(=O)(=O)N(Cc1ccc(C(=O)NCCSc2ccccn2)cc1)c1ccccc1,–,–,–,–,5.8µM,–
Cc1c(Br)c(-c2n[nH]c(=S)n2Cc2ccco2)nn1C,–,22µM,–,–,–,–
O=C(NCc1ccco1)c1ccc2c(c1)N(Cc1ccccc1)C(=O)CS2,–,–,–,–,5.8µM,–
CCOc1ccc2nc(NC(=S)NCc3ccccc3)sc2c1,–,2.2µM,2.8µM,–,–,–
Cc1ccc(-c2csc(=S)n2CC(=O)OCC(=O)NC(C)C(C)C)cc1 (stereo not drawn),–,–,–,?,16.4µM,–
CN1c2ccccc2C(C)(C)C12C=Nc1c(cc(N3CCOCC3)c3ccccc13)O2 (stereo not drawn),20.6µM,?,?,7.31µM,–,?
Cc1nn(-c2ccccc2)c(Cl)c1/C=C(\C#N)C(=O)NC(C)C,?,?,?,23.1µM,–,?
Cc1ccc2nc(SCC(=O)N3CCCc4ccccc43)nc(=O)n2c1,–,·,·,–,18.4µM,–
O=C(c1cc(-c2cccc(O)c2)on1)N1CCCC1,–,–,–,–,–,–
CCOc1ccccc1NC(=O)C(OC(=O)c1ccccc1)c1ccccc1 (stereo not drawn),–,–,?,–,?,–
CC(=O)OCC(NC(=O)C(CCCCNC(=O)OCc1ccccc1)NC(=O)OC(C)(C)C)C1OC(n2ccc(=O)[nH]c2=O)C(OC(C)=O)C1OC(C)=O (stereo not drawn),·,–,–,·,·,·
